As usually defined, the AC50 is the concentration giving half of the maximal activity seen.

SMILES strings stand for the structures. Activity calls are given as the source filed them. How the source made its calls: active means hit-call score of the fitted dose curve at least 0.9, where 1 is the maximum; inactive means score below 0.9.

Chain of X-box-binding protein 1 (Homo sapiens) (P17861 whole entry, looked up): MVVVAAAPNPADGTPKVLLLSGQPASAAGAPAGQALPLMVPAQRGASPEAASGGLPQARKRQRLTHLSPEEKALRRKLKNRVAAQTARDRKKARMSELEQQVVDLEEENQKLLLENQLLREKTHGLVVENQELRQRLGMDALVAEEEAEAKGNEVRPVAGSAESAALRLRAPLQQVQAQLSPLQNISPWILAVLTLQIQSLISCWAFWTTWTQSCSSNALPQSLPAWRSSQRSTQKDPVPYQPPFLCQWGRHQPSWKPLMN

This test has as its target X-box-binding protein 1 (Homo sapiens) (UniProt P17861). Description: ATG_Xbp1_CIS: Attagene CIS-FACTORIAL HepG2 Assay for human X-box Binding Protein 1 (XBP1) (AID 2282972). As to conditions: HepG2 XBP1 cis-element reporter, Attagene multiplex; actives raise or lower the signal. The procedure: ATG_CIS is a cell-based, multiplexed-readout assay that uses HepG2, a human liver cell line, with measurements taken at 24 hours after chemical dosing in a 24-well plate.ATG_Xbp1_CIS is one of 52 assay component(s) measured or calculated from the ATG_CIS assay. It is designed to make measurements of mRNA induction, a form of inducible reporter, as detected with fluorescence intensity signals by Reverse transcription polymerase chain reaction (RT-PCR) and Capillary electrophoresis technology.Data from the assay component ATG_Xbp1_CIS was analyzed into 1 assay endpoint. This assay endpoint, ATG_Xbp1_CIS, was analyzed with bidirectional fitting relative to DMSO as the negative control and baseline of activity. Using a type of inducible reporter, measures of mRNA for gain or loss-of-signal activity can be used to understand the reporter gene at the transcription factor-level as they relate to the gene XBP1. Furthermore, this assay endpoint can be referred to as a primary readout, because this assay has produced multiple assay endpoints where this one serves a reporter gene function. To generalize the intended target to other relatable targets, this assay endpoint is annotated to the dna binding intended target family, where the subfamily is basic leucine zipper.
Human liver HepG2 cells are transiently transfected with multiple reporter transcription units (MRTUs) in 6-well plates using FuGene 6 reagent (Roche; 3 ml FuGene/1 mg DNA). The MRTU constructs are regulated by a cis-regulating element (promoter). […] A major difference between the CIS and TRANS system is that in CIS activities of endogenous TFs are measured, whereas the TRANS assay evaluates changes in activities of exogenous, chimeric NR-Gal4 proteins. […] At the end of 24 hour incubation, total RNA was isolated using TriZol reagent (Invitrogen). The isolated RNA is then reverse-transcribed using oligo(dT) primer and Mo-MLV reverse transcriptase (Invitrogen) with DNAse I (Ambion) treatment for 30 min. The one-tenth of the produced cDNA was amplified by PCR using Taq DNA polymerase (Invitrogen) and two reporter sequence-specific primers. The PCR products were fluorescently labeled by primer extension with 6-arboxyfluorescein (6-FAM) 5'-labeled reporter sequence-specific primer (2 min at 95 C, 20 s at 68 C and 10 min at 72 C) and these products were digested with 5U of HpaI (New England Biolabs) for 2h at 37 C. The fragments were purified using Qiaquick PCR columns (Qiagen), analyzed on an ABI 3130xL genetic analyzer (Applied Biosystems) with peak positions identified by using a set of X-rhodamine (ROX)-labeled MapMarker1000 molecular weight standards (BioVentures). The raw capillary electrophoresis data was processed using Attagraph software (Attagene).
With `CCn1nc(Cc2ccccc2)cc1C1CCN(C[C@H]2C[C@H](N(C)[C@@H](C(=O)O)C(C)C)C[C@@H]2c2cccc(F)c2)CC1`, the call was inactive. Consider `CC[C@H]1CC[C@H](NCc2cc3c(cc2OC)[C@H]2C[C@H]2C(=O)N3C)[C@H](c2ccccc2)N1`, for which the concentration at half-maximal activity (AC50) is 96.6 µM (active). As to `CCOCCOCCOCCO`, the outcome was inactive. Regarding `COC(=O)c1ccccc1O`, the molecule was called inactive.

On to `O=C(CCCCCCCCc1cccnc1)N1CCC(C=C(c2ccccc2)c2ccccc2)CC1`, for which the AC50 was 3.5 µM (active). As to `CC1=CC(=O)CC(C)(C)C1`, the molecule was classed as inactive. Regarding `Clc1nc(Cl)c(Cl)c(Cl)c1Cl`, the molecule was called inactive.

`CCOC(=O)CC(CC(=O)OCC)(OC(C)=O)C(=O)OCC`: the molecule was classed as inactive. `CC(C)CC(C)(O)C#CC(C)(O)CC(C)C` (stereo not given): the molecule was classed as inactive.

Consider `CC/C(=C\C(=N/O)C(N)=O)C(C)[N+](=O)[O-]` (stereo not given), for which the result was inactive. The same measure, in the same setting: as for `CCCCCCCCCCCCc1ccccc1`, the entry is “inactive”; as for `CCCC(=O)OCC`, “inactive”; as for `COc1cccc(-c2ccc(/C=C\CN3CCCCCC3)cc2Cl)c1`, “inactive”. On to `CNCc1ccc(NC(=O)c2c[nH]c3c2C(=O)CCC3)cc1`, for which the call was inactive.

As for `C=CC(=C)CCC=C(C)C`, the result was inactive.

Consider `CNS(=O)(=O)c1cc(C(=O)N2CCC(CCN3C4CCC3CC(n3c(C)nc5ccccc53)C4)(c3cccc(F)c3)CC2)c(Cl)cc1F` (stereo not given), for which the outcome was inactive.

Consider `NC(=O)NO`, for which the molecule was called inactive.

In the case of `Cc1ccc(C)c(O)c1`, the outcome was inactive. On to `CCNc1ccccc1`, for which the outcome was inactive.

As for `CCCCC(CC)COC(=O)c1ccc(C(=O)OCC(CC)CCCC)cc1` (stereo not given), the molecule was classed as inactive. As to `CC(C)=CCC/C(C)=C\CO`, the result was inactive. As for `O=c1n(CC2CO2)c(=O)n(CC2CO2)c(=O)n1CC1CO1` (stereo not given), the AC50 is 74.9 µM (active). Turning to `Fc1ccccc1[C@@H](F)COC1CCC(Nc2ncnc3[nH]ncc23)CC1` (stereo not given in full), the molecule was called inactive.

On to `Cc1ccc(N)cc1O`, for which the call was inactive. For the molecule `Cc1ccc(S(=O)(=O)O)cc1C`, the result was inactive. On the same count and under the same terms, the entry for `C1N2CN3CN1CN(C2)C3` is “inactive”. Consider `CCc1cc(SCc2sc(-c3ccc(C(F)(F)F)cc3)nc2CN2CCN(c3ccc(OC)cc3)CC2)ccc1OCC(=O)O`, for which the AC50 is 8.03 µM (active). Take `O=C(O)c1cc(N=Nc2ccc(S(=O)(=O)Nc3ccccn3)cc2)ccc1O`: the molecule was classed as inactive.

As to `CC(C)CCCCCCOC(=O)c1ccc(C(=O)OCCCCCCC(C)C)c(C(=O)OCCCCCCC(C)C)c1`, the call was inactive. On to `CC1(C)C(=O)N(Br)C(=O)N1Br`, for which the call was inactive. Regarding `C=CCCCCCCCCC(=O)O`, the molecule was classed as inactive. For the molecule `CC(C)c1cccc(C(C)C)c1N1C(=O)c2ccc(O)cc2C1=O`, the half-maximal activity concentration (AC50) is 100 µM (active). Turning to `COCCOc1cc2cc(C(=O)NC3CCN(C(C)C)CC3)n(CC(=O)Nc3ccc(Cl)cn3)c2cn1`, the concentration at half-maximal activity (AC50) was 100 µM (active).

With `CC(C)=CCCC(C)=CC=O`, the molecule was classed as inactive.

As for `Cc1ccc(O)cc1`, the molecule was classed as inactive. On the same count and under the same terms, the entry for `Cn1c(=O)cc(Oc2ccc(F)cc2F)c2cnc(NCC(C)(C)O)nc21` is “inactive”. `COc1ccc(-n2nc(C(F)F)cc2-c2ccc(S(C)=O)cc2)cc1` (stereo not given): the molecule was called inactive. For the molecule `CC(C)=CCCC(C)CCO` (stereo not given), the molecule was classed as inactive. Regarding `CCOC(=O)COc1ccc2c(c1)CC(NCC(O)c1cccc(Cl)c1)CC2` (stereo not given), the molecule was called inactive. Regarding `CC[C@H]1OC(=O)[C@H](C)[C@@H](O[C@H]2C[C@@](C)(OC)[C@@H](O)[C@H](C)O2)[C@H](C)[C@@H](O[C@@H]2O[C@H](C)C[C@H](N(C)C)[C@H]2O)[C@](C)(O)C[C@@H](C)C(=O)[C@H](C)[C@@H](O)[C@]1(C)O`, the call was inactive.

These data come from PubChem BioAssay (EPA / NIEHS).
